Holding throughout (assay): pooled miR-30 sensor sort-seq; sequence = guide strand
What all share (settings): shRNA

Experiment [1] addresses ALDH9A1.
Experiment [2] deals with ALDH1A3.
The target of experiment [3] is ANXA5.
Experiment [4] addresses AP1S1.
Also: reference of the scale not given here.

For the sequence TAATACACAAGGTCTCATGTAA, the sensor-assay potency score (higher = more potent) in experiment [1] was 0.189.

Turning to TTTTGAACTTCAGTATTGGTTG, the sensor-assay potency score (higher = more potent) in experiment [2] is -0.527.

TTCCACTTCACATATTTGCTCC gave a sensor-assay potency score (higher = more potent) in experiment [2] of -0.153. TTCTTCGATACTTTTGAACTTC: in experiment [2], the sensor-assay potency score (higher = more potent) stood at 0.188.

Sequence TTTCTTGGCATACTCCACGCTC registered a sensor-assay potency score (higher = more potent) in experiment [2] of -0.65. For the sequence TTGGTTGAAGAACACTCCCTGA, in experiment [2], the sensor-assay potency score (higher = more potent) was -0.48.

In turn, TAGATTTCCTCTATCGCAGTAG had a sensor-assay potency score (higher = more potent) in experiment [1] of 0.289. In the case of TTAATTTGGGATCTTCAGGTAC, the sensor-assay potency score (higher = more potent) in experiment [1] was determined as 0.221. TCTTTCTGCACAAATACTCTTG registered a sensor-assay potency score (higher = more potent) in experiment [1] of -0.35. ATAAATATCTTGGTGAACTTGA returned a sensor-assay potency score (higher = more potent) in experiment [2] of -0.0326. The sequence TTGTTAATGAAGCACGTCCCAG came in with a sensor-assay potency score (higher = more potent) in experiment [1] of -1.05. Turning to TAACACTTTAGCACCCTGCTCC, the sensor-assay potency score (higher = more potent) in experiment [1] turned out to be 0.132. As for TTCTCTAGAAGTATGTTACTGG, the sensor-assay potency score (higher = more potent) in experiment [1] is -0.159. In experiment [1], TTAGTTAATACACAAGGTCTCA gave a sensor-assay potency score (higher = more potent) of -0.528. On to TTCGATACTTTTGAACTTCAGT, for which, in experiment [2], the sensor-assay potency score (higher = more potent) is -0.228.

TTTATCACTTCTTCGATACTTT gave a sensor-assay potency score (higher = more potent) in experiment [2] of -0.132. In experiment [1], TTGATGAGTGGACCCATCCTTG gave a sensor-assay potency score (higher = more potent) of -0.479.

In turn, TTTTTTGTGAACACGGCTGCTG gave a sensor-assay potency score (higher = more potent) in experiment [2] of 0.356. In experiment [2], TAAGATTTTGTCGAACTGCTTT had a sensor-assay potency score (higher = more potent) of 0.131. Same read-out and setting: then TTCTGTTTTGACATCGAAGGGG, with 0.0292.

Consider TTCTTGATTAGTATCTACAAGG, for which the sensor-assay potency score (higher = more potent) in experiment [1] was -0.856. Turning to TAACATTCAGTTGTACTGCCTC, the sensor-assay potency score (higher = more potent) in experiment [1] was -0.0109. For TAGTCGGTGCTATTCGCTCTTT, the sensor-assay potency score (higher = more potent) in experiment [2] is -0.888. Consider TTTCCTGACATTTTAAAGCCAC, for which the sensor-assay potency score (higher = more potent) in experiment [2] is -0.397. On to TAGCAGTTGATCCAGACCGTTC, for which the sensor-assay potency score (higher = more potent) in experiment [2] is -1.2.

In experiment [1], TAATACTCCAGGCACTGCCAGG registered a sensor-assay potency score (higher = more potent) of -1.24. TTGATTAGTATCTACAAGGCAC gave a sensor-assay potency score (higher = more potent) in experiment [1] of 0.363. With TCTGTTTTGACATCGAAGGGGT, in experiment [2], the sensor-assay potency score (higher = more potent) was found to be 0.173.

Turning to TTCTCTTATACTGAACGCCAAA, the sensor-assay potency score (higher = more potent) in experiment [1] is -1.4. Regarding TTTTTGTGAACACGGCTGCTGT, in experiment [2], the sensor-assay potency score (higher = more potent) is -0.433. Regarding TCTCATGTAATATCCATCCTTT, in experiment [1], the sensor-assay potency score (higher = more potent) is -0.314.

Sequence TATCTTGGTGAACTTGACCTCC gave a sensor-assay potency score (higher = more potent) in experiment [2] of 0.362. TTCTTCTTCATAAACTTGTTTG returned a sensor-assay potency score (higher = more potent) in experiment [3] of -0.985. The same measure, in the same setting: then TTAATTTTTCAAATTTTCCAGT, with 0.274; and TTGGTCATGAGCATGCTAGTAT, with -0.14; and TTTCTGTCAGTACTTTTTCATT, with -1.52.

Regarding ATAGACAACTTTGAGGTCCCTC, the sensor-assay potency score (higher = more potent) in experiment [4] was 0.0527. Take TTCCGTTCCTTGTCCGAAGTGG: in experiment [4], the sensor-assay potency score (higher = more potent) was 0.268. In the case of TTGAAGATGATGTCCAGCTCGC, in experiment [4], the sensor-assay potency score (higher = more potent) is 0.319. The sequence TAAATTGCCAGAAGTCTCGCGG yielded a sensor-assay potency score (higher = more potent) in experiment [3] of 0.467. In turn, TCTAAGAGCTCCACGTATCGGT showed a sensor-assay potency score (higher = more potent) in experiment [4] of 0.301. In experiment [4], TTCTTCCGTTCCTTGTCCGAAG showed a sensor-assay potency score (higher = more potent) of -0.991. In experiment [3], TAAACTTAGTAACATTAAGTAC gave a sensor-assay potency score (higher = more potent) of -0.822. Sequence TTGCAGTAGGTCAGCCTGCTCG displayed a sensor-assay potency score (higher = more potent) in experiment [4] of -0.856. In experiment [3], TACACTTTAGTACTACAGCAGT registered a sensor-assay potency score (higher = more potent) of -0.815.

In experiment [4], TATCTCTTATAGACAACTTTGA registered a sensor-assay potency score (higher = more potent) of -1.08.

As for TTTCACAACAGCAAGGAGTAGT, in experiment [3], the sensor-assay potency score (higher = more potent) was -0.0711. For the sequence TAGCATAATAGAGGGTCTCTGC, the sensor-assay potency score (higher = more potent) in experiment [3] is -0.439. With TTTAGTTGCGAACTTCACTAAT, the sensor-assay potency score (higher = more potent) in experiment [3] was -0.975.

On to TAGACAACTTTGAGGTCCCTCC, for which the sensor-assay potency score (higher = more potent) in experiment [4] was -0.899. On to TACTTGTCAAACACCTTTCTCA, for which the sensor-assay potency score (higher = more potent) in experiment [3] stood at 0.224.

For the sequence TAAGAGCTCCACGTATCGGTGG, in experiment [4], the sensor-assay potency score (higher = more potent) turned out to be 0.135. On the same count and under the same terms, in the case of TTTCAGCACACTCTTCTTGGAG it was -0.813. Consider TTCATAAGCATCATAAAGCCGA, for which the sensor-assay potency score (higher = more potent) in experiment [3] is -0.311.

Sequence TTTCATTTGTTCCAGCTCCCTT registered a sensor-assay potency score (higher = more potent) in experiment [3] of -0.639.

As to AACAGATCAATCTCACTCCTGG, in experiment [3], the sensor-assay potency score (higher = more potent) is -0.0547. As to TCGCGCACCATCTTCTTCCGTT, the sensor-assay potency score (higher = more potent) in experiment [4] is -0.362. TTCAGCACACTCTTCTTGGAGG: in experiment [4], the sensor-assay potency score (higher = more potent) was -0.8.

In the case of TGTGATGAGCTCATTGTCTTGG, the sensor-assay potency score (higher = more potent) in experiment [4] was 0.479.

In experiment [4], TCTCTTATAGACAACTTTGAGG gave a sensor-assay potency score (higher = more potent) of -1.16.

The values are drawn from the OligoGym collection.
